Assay outcomes (PubChem BioAssay)
DAX1 inh-1: inhibits human nuclear receptor DAX1; HEK293 Gal4-DAX1 luciferase reporter, luminescence; inhibition, % at 6.75 µM; AID 504766; 340,000 compounds, 0.99% hits;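 active means inhibition above the mean over all tested compounds plus 3 SD, cut at about 4.2% in these data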;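 further: 0% = DAX1-transfected cells with DMSO and 100% = empty-vector control cells with DMSO; inhibition shows as a rise in luminescence from relieved DAX1 repression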
Target sequence (P51843 207-470 limits assumed): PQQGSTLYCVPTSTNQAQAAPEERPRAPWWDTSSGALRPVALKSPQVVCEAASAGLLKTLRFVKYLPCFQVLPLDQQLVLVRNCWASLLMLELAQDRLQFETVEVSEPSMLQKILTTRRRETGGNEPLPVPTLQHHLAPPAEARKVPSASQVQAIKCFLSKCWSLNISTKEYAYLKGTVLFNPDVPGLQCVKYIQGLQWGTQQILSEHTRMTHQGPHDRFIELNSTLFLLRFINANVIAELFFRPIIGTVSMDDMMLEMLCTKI
hcDAF12 agonist: activators of H. contortus DAF-12 nuclear receptor; HEK293 hcDAF-12 lit1-tk-luc reporter, luminescence; 0% DMSO, 100% Δ7-dafachronic acid; activation, % at 6.8 µM; 370,000 compounds, 1.4% hits; AID 652067;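 active means activation above the mean of all tested compounds plus 3 SD, cut at about 5.5% in these data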;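 further: 100% = response to 3 µM Δ7-dafachronic acid high control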
hgDAF-12 ag: agonists of H. glycines DAF-12 nuclear receptor | HEK293 GAL4-hgDAF12 UAS-luciferase reporter, agonist luminescence; normalized to butyrate control | 370,000 compounds, 1.8% hits | activation, % at 6.8 µM;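 active means activation above a cutoff set at the mean of all screened compounds plus 3 SD, cut at about 10% in these data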;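 further: 0% = DMSO wells and 100% = sodium butyrate wells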
DAX1 inh-2: blocks DAX1 repression of SF-1 activated StAR promoter; HEK293T StAR-luciferase reporter, SF-1/DAX-1 repression relief; 370,000 compounds, 1.1% hits; inhibition, % at 6.8 µM;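 active means inhibition above the mean over all tested compounds plus 3 SD, cut at about 3.6% in these data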;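 further: 0% = DAX-1 cells with DMSO and 100% = cells lacking DAX-1 with DMSO; higher inhibition means more luminescence from relief of DAX-1 repression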
SMARCA2 activ: increases SMARCA2 function in MMTV reporter cells; MG213 cells, MMTV-luciferase reporter, dexamethasone, overnight; activation, % at 9.1 µM; 370,000 compounds, 1% hits; in the data active means activation above about 7.8%;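 further: 0% = vehicle wells and 100% = reference activator wells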
ssDAF-12 act: S. stercoralis DAF-12 activation, primary screen. HEK293 ssDAF-12/GRIP1 lit1-tk-luc reporter, luminescence; % of 3 µM dafachronic acid response. activation, % at 6.8 µM. 370,000 compounds, 1% hits;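 active means activation above the mean over all tested compounds plus 3 SD, cut at about 0.9% in these data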;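 further: 0% = DMSO-only wells and 100% = 3 µM delta7-dafachronic acid wells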
DAX1 conf: confirmation of human DAX1 (NR0B1) inhibitors | shares compounds with DAX1 inh-2 | HEK293T StAR-promoter luciferase reporter, SF-1/DAX-1 repression | inhibition, % at 6.8 µM | 2,400 compounds, 87% hits;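 active means inhibition above the average of every tested compound plus 3 SD, cut at about 3.8% in these data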;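 further: 0% = DAX-1 cells with DMSO and 100% = no DAX-1 control cells with DMSO; active compounds raise luminescence by relieving repression of the StAR reporter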
SF1 mutant ctr: nonselective inhibitor or artifact in SF-1 mutant DAX1 counter-screen; AID 652136; inhibition, % at 6.8 µM; 2,400 compounds, 78% hits; shares compounds with DAX1 inh-2; HEK293 StAR-luciferase, SF-1 AF2 mutant, luminescence;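 active means inhibition above the mean of all tested compounds plus 3 SD, cut at about 3% in these data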;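 further: 0% = DAX-1 transfected cells with DMSO and 100% = cells without DAX-1 with DMSO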
SMARCA2 conf: SMARCA2 activation, confirmation screen; shares compounds with SMARCA2 activ; MG213 cells, MMTV-luciferase with dexamethasone, luminescence, overnight; MG213 cells expressing E1A, Rb sequestered; DMSO wells 0%, reference activator 100%; 3,500 compounds, 30% hits; activation, % at 9.1 µM;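 active means activation above its plate's cutoff, the mean activation of tested wells plus 3 SD, cut at about 7.9% in these data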
GAL4-VP16 Luc: GAL4-VP16 reporter activation counter-screen | shares compounds with SMARCA2 activ | HEK293 GAL4-VP16 pG5luc reporter, luciferase luminescence; scaled: DMSO wells 0%, SAHA wells 100% | activation, % at 9.1 µM | 3,500 compounds, 41% hits | AID 686939;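 active means activation above the solvent-only control well mean plus 3 SD, averaged across control plates, cut at about 5.2% in these data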
LXR ag: activates human LXR-beta, counter-screen for hcDAF-12 agonists. shares compounds with hcDAF12 agonist. HEK293 Gal4-LXR tk-luc reporter, luminescence, 24 h; normalized: DMSO 0%, positive control 100%. activation, % at 6.8 µM. 3,400 tested, under 10 active;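 active means mean percent activation of the reporter above a cutoff set as the average over tested compounds plus their standard deviation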
Target sequence (P55055 whole entry, looked up, the tested form may be a part): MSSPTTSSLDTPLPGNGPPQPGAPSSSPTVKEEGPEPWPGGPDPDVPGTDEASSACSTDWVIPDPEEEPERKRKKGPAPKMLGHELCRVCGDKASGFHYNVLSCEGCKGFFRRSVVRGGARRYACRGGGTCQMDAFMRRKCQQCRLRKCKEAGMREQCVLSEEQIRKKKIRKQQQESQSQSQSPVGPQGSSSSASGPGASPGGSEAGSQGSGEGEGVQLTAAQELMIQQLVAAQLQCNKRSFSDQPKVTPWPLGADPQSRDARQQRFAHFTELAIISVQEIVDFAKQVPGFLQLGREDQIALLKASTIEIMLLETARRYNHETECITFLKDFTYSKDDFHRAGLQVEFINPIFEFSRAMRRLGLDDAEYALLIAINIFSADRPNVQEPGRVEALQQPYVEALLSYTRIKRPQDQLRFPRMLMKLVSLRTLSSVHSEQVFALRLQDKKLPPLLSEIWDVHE
hcDAF12 ag: hcDAF-12 agonism, confirmation assay; activation, % at 6.8 µM; AID 743032; HEK293 hcDAF-12 lit1-tk-luc reporter, luminescence; % of Δ7-dafachronic acid response; 3,400 compounds, 61% hits; shares compounds with hcDAF12 agonist;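 active means mean activation across triplicate tests above the threshold derived from the earlier primary screen, cut at about 5.5% in these data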;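 further: 0% = DMSO only wells and 100% = 3 µM Δ7-dafachronic acid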
hgDAF12 conf: hgDAF-12 agonism, confirmation assay | shares compounds with hgDAF-12 ag | HEK293 GAL4-hgDAF12 luciferase reporter, agonist mode; percent of butyrate response | activation, % at 6.8 µM | 3,300 compounds, 80% hits | AID 743050;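 active means mean activation over triplicate wells above the hit cutoff derived from the earlier primary screen, cut at about 11% in these data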;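 further: 0% = DMSO low control and 100% = 2 mM sodium butyrate high control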
LXRb DAF12 ctr: counter-screen for DAF-12 agonists: agonists of human LXR-beta; 3,300 tested, under 10 active; HEK293 Gal4-LXR luciferase reporter, 24 h; activation, % at 6.8 µM; shares compounds with hgDAF-12 ag;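 active means mean activation of the triplicate above a set limit carried over from the primary screen, none filed active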
Starred values were filed as active, the others as inactive; · = not tested or not shown. Sampled rows, rich in hits. Any-hit rate of the full collection: about 4.8%.

SMILES | DAX1 inh-1 | hcDAF12 agonist | hgDAF-12 ag | DAX1 inh-2 | SMARCA2 activ | ssDAF-12 act | DAX1 conf | SF1 mutant ctr | LXR ag | hcDAF12 ag | others
COc1ccccc1CCn1cnc(-c2ccc(OC)c(OC)c2)c1CC(C)C | · | -5 | -7 | -4 | -9 | -2 | · | · | · | ·
CC(=O)N1CCc2cc(S(=O)(=O)NCCC(=O)NCc3ccc(Cl)cc3)ccc21 | · | -1 | 0 | -2 | -6 | -2 | · | · | · | ·
O=Nc1c2cc(-c3ccccc3)[nH]nc-2c2ccccc12 | 0 | 20* | 23* | 5.8* | 8.5* | 2.7* | 5.4* | 1 | 2 | 19* | SMARCA2 conf=9.8*;GAL4-VP16 Luc=5.5*;hgDAF12 conf=12*;LXRb DAF12 ctr=1
COc1ccc2oc(C(=O)NC3CCCCC3)c(C)c2c1 | 2 | 5.8* | 16* | 6.2* | 3 | 0 | 7.0* | 5.9* | · | · | hgDAF12 conf=14*;LXRb DAF12 ctr=1
O=S1(=O)c2ccc(N3CCN(Cc4ccccc4F)CC3)cc2Oc2ccccc2CN1Cc1cn(Cc2ccccc2C(F)(F)F)nn1 | · | 0 | 2 | -1 | -1 | -1 | · | · | · | ·
CCOC(=O)C(=C1Nc2ccccc2N1)n1c(-c2cccnc2)nc2ccccc21 | · | 3 | 15* | 5.1* | 5 | 0 | 7.7* | 4.4* | · | · | hgDAF12 conf=13*;LXRb DAF12 ctr=1
CCc1ccc2cc3c(cc2n1)C(=O)c1ccccc1-3 | · | 17* | 21* | 9.5* | 8.6* | 3.6* | 11* | 6.4* | 2 | 16* | SMARCA2 conf=12*;GAL4-VP16 Luc=13*;hgDAF12 conf=23*;LXRb DAF12 ctr=1
N/C(=N\OC(=O)COc1ccc(Cl)cc1Cl)c1ccccn1 | -1 | 6.4* | 16* | 5.3* | 0 | 0 | 19* | 7.2* | · | · | hgDAF12 conf=15*;LXRb DAF12 ctr=1
O=c1oc2ccccc2cc1-c1nc2c(s1)CCCC2 | 0 | 10* | 12* | 5.0* | 6 | 1 | 5.2* | -1 | 1 | 14*
Cc1cccc(NC(=O)Nc2c(-c3ccc(C(F)(F)F)cc3)nc3ncccn23)c1 | · | 0 | 2 | 0 | -2 | -1 | · | · | · | ·
N/C(=N\OC(=O)/C=C/c1ccc(Br)cc1)c1ccccn1 | 0 | 8.0* | 12* | 4.7* | 1 | 2.2* | 9.3* | 7.0* | 1 | 8.3*
COc1ccc(NC(=S)Nc2cccc(C)n2)cc1 | · | -2 | 1 | 0 | 7 | -1 | · | · | · | ·
CC(C)Nc1ncnc2c1cnn2-c1ccc(Cl)cc1 | -1 | 4 | 16* | 4.8* | 3 | 1 | 11* | 3 | · | · | hgDAF12 conf=4;LXRb DAF12 ctr=1
CC(C)(C)Nc1ncnc2c1cnn2-c1ccccc1 | 1 | 5 | 16* | 9.0* | 8.3* | 1 | 15* | 4.7* | · | · | SMARCA2 conf=11*;GAL4-VP16 Luc=13*;hgDAF12 conf=12*;LXRb DAF12 ctr=1
CN(/N=C/c1cccnc1)c1cnc2ccccc2n1 | 2 | 12* | 20* | 7.3* | 9.0* | 4.2* | 11* | 5.8* | 1 | 10* | SMARCA2 conf=19*;GAL4-VP16 Luc=11*;hgDAF12 conf=17*;LXRb DAF12 ctr=1
COC(=O)c1cn(-c2ccc3c(c2)[C@]2(CC(=O)N(C)C2c2ccccc2)C(=O)N3CC(C)C)nn1 (some centres not stated) | · | 1 | 4 | 0 | -3 | -1 | · | · | · | ·
CC(C)c1[nH]nc2c1C(c1cccc(C(F)(F)F)c1)NC2=O (configuration not stated) | · | -1 | 2 | -1 | -3 | -2 | · | · | · | ·
O=C1C(NC(=O)N2c3ccccc3C=Cc3ccccc32)CCCCN1Cc1cccc(C(F)(F)F)c1 (configuration not stated) | · | 0 | -1 | -1 | -1 | -2 | · | · | · | ·
COc1ccc(OCc2cc(C(=O)N3CCOCC3)no2)c(Cl)c1 | 0 | 3 | 13* | 7.4* | 7 | 0 | 9.8* | 7.5* | · | · | hgDAF12 conf=15*;LXRb DAF12 ctr=1
Cn1nnc2cc(NC(=O)Nc3ccccc3F)ccc21 | 2 | 4 | 15* | 7.4* | 7 | 0 | 9.8* | 4.4* | · | · | hgDAF12 conf=14*;LXRb DAF12 ctr=1
C=CCn1c(Cc2cccs2)nnc1SCC(=O)Nc1cccc2ccccc12 | · | -3 | -1 | -1 | -4 | 0 | · | · | · | ·
CC(=Nc1ccc(Cl)cc1N)c1c(O)cc(C)oc1=O | · | 10* | 24* | 9.8* | 9.0* | 1.6* | 3 | 1 | 0 | 5.6* | SMARCA2 conf=5;GAL4-VP16 Luc=15*;hgDAF12 conf=16*;LXRb DAF12 ctr=0
Cc1ccc(NC(=S)c2ccc(N(C)C)cc2)cc1 | 2 | 5 | 14* | 5.6* | 6 | 0 | 13* | 7.8* | · | · | hgDAF12 conf=17*;LXRb DAF12 ctr=1
O=C(Nc1ccccc1O)c1ccc(NS(=O)(=O)c2cccc3cccnc23)cc1 | 18* | 19* | 84* | 54* | 1 | 2.3* | 91* | 38* | 1 | 13* | hgDAF12 conf=89*;LXRb DAF12 ctr=1
CC(C)c1ccc(Nc2ncccc2C(=O)O)cc1 | 2 | 6.0* | 22* | 6.4* | 7 | 0 | 15* | 7.4* | · | · | hgDAF12 conf=21*;LXRb DAF12 ctr=1
SMILES | DAX1 inh-1 | hcDAF12 agonist | hgDAF-12 ag | DAX1 inh-2 | SMARCA2 activ | ssDAF-12 act | DAX1 conf | SF1 mutant ctr | LXR ag | hcDAF12 ag | others
C/C(=N\Nc1nccnc1Cl)c1ccc(F)cc1 | 2 | 4 | 20* | 9.6* | 8.9* | 1.5* | 6.5* | 4.2* | · | · | SMARCA2 conf=10*;GAL4-VP16 Luc=12*;hgDAF12 conf=11*;LXRb DAF12 ctr=0
Cc1ccc(C)c(CSc2nnc(-c3cccnc3)o2)c1 | 0 | -1 | -4 | -1 | -4 | -1 | · | · | · | ·
CCc1ccc(-c2ccc(SCC(=O)Nc3nnc(C)s3)nn2)cc1 | 0 | 7.6* | 21* | 6.0* | 1 | 0 | 10* | 7.8* | 1 | 6.0* | hgDAF12 conf=16*;LXRb DAF12 ctr=1
COC(=O)[C@]12C[C@H](CC(=O)NCCCCc3ccccc3)C(=O)N(Cc3ccccc3)C1=C[C@H](C(C)C)O[C@@H]2C1CC1 | · | -1 | -2 | 1 | -8 | -1 | · | · | · | ·
CC(C)(C)C(=O)OC12CCCN(C1)/C(=C/c1cccc(Cl)c1)C2 (configuration not stated) | · | -1 | 3 | 1 | -2 | -1 | · | · | · | ·
COc1ccc2oc(C(=O)Nc3nc(C)cs3)c(C)c2c1 | 1 | 9.9* | 21* | 6.9* | 2 | 1.1* | 10* | 6.6* | 2 | 12* | hgDAF12 conf=20*;LXRb DAF12 ctr=1
